PubChem BioAssay (NCATS)
Records with an inconclusive call do not appear. Active and inactive are the calls of the source. Calls come from the whole dose curve; as a rule, active = well fitted curve in the direction sought with a large enough effect; inconclusive = small, poorly fitted or top-dose-only effect, or another doubt; inactive = no such curve, though single readings can be large; an effect the other way counts as inactive or inconclusive.

Legend:
[1] = Primary fluorescence-based thiol-reactive (MSTI) qHTS assay for identification of artifact compounds. (AID 1845221);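 note: thiol-reactive compounds lower the probe fluorescence signal; nearly all actives have a fitted effect of over 65% in size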
Outline: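 First, 4 uM MSTI in 2% DMSO/PBS pH 7.4 was dispensed; next, compounds were added; then plates sat 1 h at room temperature without light. Finally, emission at 598 nm was recorded.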

[2] = tested on: Nanoluciferase (engineered Oplophorus gracilirostris luciferase); assay: Primary Nanoluciferase (NLuc) qHTS assay for identification of artifact compounds. (AID 1845222);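 note: NLuc secreted into diluted conditioned medium of S16 cells; 0% = DMSO and -100% = no enzyme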
Outline: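 Using secreted nanoluciferase in S16 culture medium (0.22 um filtered, 1:55 dilution), compounds were preincubated 15 min at RT. Signal was generated with Nano-Glo reagent (1:100) over 5 min.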

[3] = Primary redox qHTS assay for identification of artifact compounds. (AID 1845223)
Outline: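 Redox-cycling detection via DTT (250 uM final) oxidation coupled to Amplex Red (25 uM)/HRP (250 mU/mL) in HBSS. 15 min preincubation plus 30 min after DTT, room temperature. Ex/Em 525/598 nm; 4-parameter Hill fit against DMSO and 10 uM DA3003.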

[4] = Quantitative High-Throughput drug screen in 47 multiple myeloma cell lines against the NCATS MIPE library collection: AMO1_DSMZ cell viability assay (AID 1918927; note: nearly all actives have a fitted effect of over 30% in size; note: potency is the fitted concentration of half-maximal effect)
Outline: (§1)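 Steps: seed 500 cells per well; pin-transfer MIPE 4.0 library; incubate 48 h at 37C, 5% CO2, humidified; add CellTiter-Glo, 5 min room temperature; read luminescence.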

[5] = Quantitative High-Throughput drug screen in 47 multiple myeloma cell lines against the NCATS MIPE library collection: ARD_JJKsccE7 cell viability assay (AID 1918929; note: potency is the fitted concentration of half-maximal effect;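 for viability: 100% = DMSO-only wells and 0% = media-only wells without cells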)
Outline: as §1

[6] = Quantitative High-Throughput drug screen in 47 multiple myeloma cell lines against the NCATS MIPE library collection: KMM1_JCRB cell viability assay (AID 1918960); note: nearly all actives have a fitted effect of over 30% in size; note: potency is the fitted concentration of half-maximal effect
Outline: (§2)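 Viability screen: myeloma cells (500/well) incubated 48 h at 37 °C, humidified 5% CO2, with pinned library compounds; CellTiter-Glo added, luminescence read; DMSO wells set 100%, medium-only wells 0%.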

[7] = Quantitative High-Throughput drug screen in 47 multiple myeloma cell lines against the NCATS MIPE library collection: KHM11_PLB cell viability assay (AID 1918962); note: potency is the fitted concentration of half-maximal effect; nearly all actives have a fitted effect of over 35% in size
Outline: (§3)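 Relative luminescence from CellTiter-Glo served as the viability signal, referenced to DMSO-treated (100%) and cell-free medium (0%) controls. Treatment lasted 48 hours at 37C with 500 cells per well.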

[8] = Quantitative High-Throughput drug screen in 47 multiple myeloma cell lines against the NCATS MIPE library collection: JIM3_ECACC cell viability assay (AID 1918963; note: nearly all actives have a fitted effect of over 35% in size; note: potency is the fitted concentration of half-maximal effect)
Outline: as §3

[9] = Quantitative High-Throughput drug screen in 47 multiple myeloma cell lines against the NCATS MIPE library collection: JIM1_ECACC cell viability assay (AID 1918964; note: potency is the fitted concentration of half-maximal effect)
Outline: as §1

[10] = Quantitative High-Throughput drug screen in 47 multiple myeloma cell lines against the NCATS MIPE library collection: INA6_PLB cell viability assay (AID 1918965; note: nearly all actives have a fitted effect of over 55% in size; note: potency is the fitted concentration of half-maximal effect)
Outline: as §3

[11] = Quantitative High-Throughput drug screen in 47 multiple myeloma cell lines against the NCATS MIPE library collection: JJN3_DSMZ cell viability assay (AID 1918966; note: nearly all actives have a fitted effect of over 50% in size; note: potency is the fitted concentration of half-maximal effect)
Outline: as §1

[12] = Quantitative High-Throughput drug screen in 47 multiple myeloma cell lines against the NCATS MIPE library collection: H1112_PLB cell viability assay (AID 1918967; note: nearly all actives have a fitted effect of over 30% in size; note: potency is the fitted concentration of half-maximal effect)
Outline: as §1

[13] = Quantitative High-Throughput drug screen in 47 multiple myeloma cell lines against the NCATS MIPE library collection: Karpas25_ECACC cell viability assay (AID 1918968; note: nearly all actives have a fitted effect of over 35% in size; note: potency is the fitted concentration of half-maximal effect)
Outline: as §1

[14] = Quantitative High-Throughput drug screen in 47 multiple myeloma cell lines against the NCATS MIPE library collection: Delta47_JCRB cell viability assay (AID 1918925; note: nearly all actives have a fitted effect of over 45% in size; note: potency is the fitted concentration of half-maximal effect)
Outline: as §1

[15] = Quantitative High-Throughput drug screen in 47 multiple myeloma cell lines against the NCATS MIPE library collection: Karpas620_DSMZ cell viability assay (AID 1918959); note: nearly all actives have a fitted effect of over 30% in size; note: potency is the fitted concentration of half-maximal effect;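 for viability (% of DMSO): 100% = DMSO-only wells and 0% = cell-free media-only wells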
Outline: as §3

[16] = Quantitative High-Throughput drug screen in 47 multiple myeloma cell lines against the NCATS MIPE library collection: EJM_DSMZ cell viability assay (AID 1918926; note: nearly all actives have a fitted effect of over 30% in size; note: potency is the fitted concentration of half-maximal effect)
Outline: as §1

[17] = Quantitative High-Throughput drug screen in 47 multiple myeloma cell lines against the NCATS MIPE library collection: ARP1_JJKsccF8 cell viability assay (AID 1918928; note: nearly all actives have a fitted effect of over 40% in size; note: potency is the fitted concentration of half-maximal effect)
Outline: as §2

[18] = Quantitative High-Throughput drug screen in 47 multiple myeloma cell lines against the NCATS MIPE library collection: KMS27_JCRB cell viability assay (AID 1918970); details: KMS27 myeloma cells, CellTiter-Glo ATP viability, 48 h; viability (% of DMSO): at 45.8 µM (top of the series); note: nearly all actives have a fitted effect of over 30% in size; note: potency is the fitted concentration of half-maximal effect;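 for viability (% of DMSO): 100% = DMSO-only wells and 0% = media-only wells without cells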
Outline: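 ATP-based viability (CellTiter-Glo luminescence) is measured in cells treated 48 h with approved and investigational drugs at 37 °C. Controls are DMSO-only wells for full viability and media-only wells for none.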

[19] = Quantitative High-Throughput drug screen in 47 multiple myeloma cell lines against the NCATS MIPE library collection: FR4_PLB cell viability assay (AID 1918924; note: nearly all actives have a fitted effect of over 35% in size; note: potency is the fitted concentration of half-maximal effect)
Outline: as §3

[20] = Quantitative High-Throughput drug screen in 47 multiple myeloma cell lines against the NCATS MIPE library collection: Karpas417_ECACC cell viability assay (AID 1918961); details: Karpas417 myeloma viability, CellTiter-Glo ATP luminescence, 48 h; viability (% of DMSO): at 45.8 µM (top of the series); note: potency is the fitted concentration of half-maximal effect
Outline: as §3

CCc1cccc(CC)c1NC(=O)N1Cc2[nH]nc(NC(=O)c3ccc(N4CCN(C)CC4)cc3)c2C1
inactive: Potency [1] | Potency [2] | outcome [3] | Potency [9]
active: Potency [4] 7.43 µM | Potency [5] 1.18 µM | Potency [6] 7.43 µM | Potency [7] 16.6 µM | Potency [8] 4.69 µM | Potency [10] 4.69 µM | Potency [11] 1.66 µM | Potency [12] 20.9 µM | Potency [13] 13.2 µM

Cc1cc(-c2ncc(CC(=O)Nc3ccc(-c4cnccn4)cn3)cc2C)ccn1
active: Potency [14] 14.8 µM | Potency [4] 11.8 µM | Potency [5] 9.35 µM | Potency [7] 14.8 µM | Potency [10] 10.5 µM | Potency [11] 6.62 µM | Potency [13] 10.5 µM
inactive: Potency [1] | Potency [2] | outcome [3]

Cc1ccccc1C(C(=O)NC1CCCCC1)N(C(=O)CNc1ccc(C#N)cc1)c1cccc(F)c1 (stereo not given)
inactive: Potency [1] | Potency [2] | outcome [3] | Potency [5] | Potency [15] | Potency [6] | Potency [8] | Potency [10] | Potency [12] | Potency [13]

CN[C@@H](C)[C@H]1[C@H](O)C[C@@]2(C)[C@@H]3CC[C@H]4C(C)(C)[C@@H](NC)CC[C@@]45C[C@@]35CC[C@]12C
inactive: activity change, negative = thiol reactive [1] 7.61% [at 11.5 µM] | activity, negative = inhibition [2] 3.6% [at 11.6 µM] | redox activity (% of DA3003) [3] -0.744% [at 11.5 µM] | Potency [14] | Potency [16] | Potency [5] | Potency [15] | Potency [6] | Potency [8] | Potency [9] | Potency [10] | Potency [11] | Potency [12] | Potency [13] | Potency [18]
active: Potency [17] 23.5 µM

Cc1cnc(-c2cc(N3CCN(C(=O)CCS(C)(=O)=O)CC3)ncc2Cl)c(C)c1
active: Potency [16] 0.0132 µM | Potency [10] 18.7 µM
inactive: Potency [1] | Potency [2] | Potency [19] | Potency [17] | Potency [5] | Potency [15] | Potency [8] | Potency [11] | Potency [12]

CNC1CCC(N(Cc2cccc(-c3ccncc3)c2)C(=O)c2sc3ccccc3c2Cl)CC1 (stereo not given)
active: Potency [19] 20.9 µM | Potency [14] 7.43 µM | Potency [4] 18.7 µM | Potency [15] 16.6 µM | Potency [6] 18.7 µM | Potency [7] 8.33 µM | Potency [8] 10.5 µM | Potency [9] 14.8 µM | Potency [10] 7.43 µM | Potency [12] 14.8 µM | Potency [13] 9.35 µM | Potency [18] 18.7 µM
inactive: Potency [1] | Potency [2]

NS(=O)(=O)c1ccc(Nc2nc(OCC3CCCCC3)c3[nH]cnc3n2)cc1
inactive: Potency [1] | Potency [2] | outcome [3]
active: Potency [14] 16.6 µM | Potency [4] 18.7 µM | Potency [5] 16.6 µM | Potency [6] 18.7 µM | Potency [20] 14.8 µM | Potency [8] 20.9 µM | Potency [9] 20.9 µM | Potency [10] 3.32 µM | Potency [13] 13.2 µM

C[C@H](c1ccc(F)cc1CCCC(=O)O)N(c1cc(F)ccc1F)S(=O)(=O)c1ccc(Cl)cc1
inactive: Potency [1] | Potency [2] | outcome [3] | Potency [4] | Potency [15] | Potency [18]
active: Potency [14] 20.9 µM | Potency [17] 0.935 µM | Potency [8] 26.4 µM | Potency [13] 20.9 µM

Cc1c(C(=O)Nc2ccc(N3C[C@@H](C)O[C@@H](C)C3)nc2)cccc1-c1ccc(OC(F)(F)F)cc1
inactive: Potency [1] | Potency [2] | outcome [3] | Potency [8]
active: Potency [14] 4.69 µM | Potency [4] 2.96 µM | Potency [15] 8.33 µM | Potency [6] 1.18 µM | Potency [20] 1.66 µM | Potency [11] 14.8 µM | Potency [12] 7.43 µM | Potency [13] 4.18 µM

Nc1ccc(-c2ccc3ncc4ccc(=O)n(-c5cccc(C(F)(F)F)c5)c4c3c2)cn1
inactive: Potency [1] | Potency [2] | outcome [3]
active: Potency [16] 0.0187 µM | Potency [11] 0.0235 µM | Potency [12] 0.0469 µM

O=C(Nc1cccc(C(F)(F)F)c1)Nc1cc(S(=O)(=O)NC2CC2)ccc1-c1ccsc1
active: Potency [8] 23.5 µM | Potency [13] 26.4 µM
inactive: Potency [1] | Potency [2] | outcome [3] | Potency [16] | Potency [5] | Potency [15] | Potency [6] | Potency [9]

Clc1ccc(C2(c3ccc(-c4cn[nH]c4)cc3)CCNCC2)cc1
active: Potency [14] 1.32 µM | Potency [16] 20.9 µM | Potency [17] 23.5 µM | Potency [20] 6.62 µM | Potency [8] 26.4 µM | Potency [10] 5.9 µM | Potency [11] 20.9 µM | Potency [12] 16.6 µM | Potency [13] 3.72 µM
inactive: Potency [1] | Potency [2] | outcome [3]

COc1nccc(-c2c(-c3ccc(F)cc3)ncn2C2CCNCC2)n1
active: Potency [10] 10.5 µM | Potency [12] 1.66 µM
inactive: Potency [1] | Potency [2] | outcome [3] | Potency [16] | Potency [4] | Potency [15] | Potency [6] | Potency [13]

Cc1cc(C(C)Nc2ccccc2)c2nc(N3CCOCC3)cc(=O)n2c1 (stereo not given)
active: Potency [14] 9.35 µM | Potency [4] 18.7 µM | Potency [7] 1.48 µM | Potency [8] 14.8 µM | Potency [10] 18.7 µM | Potency [13] 4.18 µM
inactive: Potency [1] | Potency [2] | outcome [3]
